IL-1B inflam inh: inflammasome signaling inhibition, IL-1 beta readout | THP-1 LPS/ATP IL-1B secretion, AlphaLISA, 16 h; stronger effect = lower value | 360,000 tested, 4.7% active | AID 743279 | activity change, % at 57.5 µM; in the data active = activity change below about -50%; inconclusive = mostly about -30% to -49%; also: % is scaled to controls: 0 for no effect and ±100 for the full control effect
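THP-1 cells pretreated 1 hr with compounds (up to 57.5 uM final), then stimulated with LPS (250 ng/mL final) plus ATP (1.25 mM final); secreted IL-1B measured by AlphaLISA after 16 hr, decreased signal indicating inhibition.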
MCF10A rereplic: DNA re-replication induction in MCF 10a cells. MCF 10A DNA re-replication, Hoechst nuclear intensity, 48 h. Potency, µM (highest dose often 46.1 µM), without a hit: top-dose activity, positive = re-replication, usual class: activators. 350,000 tested, 2.9% active. AID 624296; also: potency is read from the fitted curve at half-maximal effect; % of control where 0% means no effect; nearly all actives have a fitted effect of over 50% in size
BCR signal inh: chronic active BCR signaling inhibition. ABC-DLBCL IkBa-CBG/CBR reporter, luminescence ratio, 4 h. 340,000 tested, 0.05% active. Potency, µM (highest dose often 46.1 µM), inactives show at the highest dose activity change, negative = inhibition, usual class: inhibitors. AID 493014; active = well fitted inhibition curve with a large enough effect in the signal ratio, with a control signal flat, not every such curve was filed as active; inconclusive = small, poorly fitted or top-dose-only effect, or effect the other way, or a change in a side signal; the % refers to the signal ratio;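 also: potency is read from the fitted curve at half-maximal effect; plate controls were basal doxycycline-induced cells for no effect and cells given 10 µM MG132 for full effect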
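TMD8 human ABC-DLBCL cells with doxycycline-inducible IκBα–green luciferase fusion and unfused red luciferase, in 0.5% FBS medium; compounds up to 46 uM, 4 h at 37C. Green/red luminescence ratio, filter-overlap corrected, fitted to concentration-response curves.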
SW480 rerep: inducers of DNA re-replication in SW480 colon cancer cells | SW480 DNA re-replication, Hoechst DNA content imaging, 48 h | Potency, µM (doses to about 46.1 µM), for inactives: top-dose re-replication activation, usual class: activators | 340,000 tested, 1.8% active | AID 624297; also: potency is read from the fitted curve at half-maximal effect; % of control where 0% means no effect; nearly all actives have a fitted effect of over 55% in size
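Treated cells incubate 48 hr (37 C, 5% CO2), are stained 40 min with Hoechst, and nuclear fluorescence is enumerated; a rise in nuclei with high DNA signal marks re-replication.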
TDP1 cell CPT: DT40-hTDP1 cell growth loss with CPT; chicken DT40 Tdp1-/-;hTDP1 cells + 20 nM CPT, ATP luminescence, 48 h; Potency, µM (series often up to 46.2 µM), for the others: at the top dose activity change, negative = growth inhibition, most hits filed as inhibitors; 420,000 tested, 12% active; also: potency is read from the fitted curve at half-maximal effect; % is scaled to controls: 0 for no effect and ±100 for the full control effect; nearly all actives have a fitted effect of over 55% in size
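Cell growth measured by CellTiter-Glo luminescence after a minimum 48 h, 37 C compound exposure with 20 nM CPT in Tdp1-knockout DT40 cells stably expressing hTDP1, seeded 400/well; qHTS titration format.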
DT40 TDP1 no CPT: qHTS for Inhibitors of human tyrosyl-DNA phosphodiesterase 1 (TDP1): qHTS in cells in absence of CPT. DT40 Tdp1-/- hTDP1 cells, no CPT, ATP luminescence, 48 h. Potency, µM (highest dose often 46.2 µM), inactives show top-dose activity change, negative = growth inhibition, actives largely listed as inhibitors. 420,000 tested, 15% active; also: potency is read from the fitted curve at half-maximal effect; % is scaled to controls: 0 for no effect and ±100 for the full control effect; nearly all actives have a fitted effect of over 55% in size
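Cells were dispensed at 400 per well, compounds added by pin tool, plates incubated ≥48 hr at 37 °C, then CellTiter-Glo added for 30 min at room temperature before luminescence reading. Line: DT40 Tdp1-/- complemented with hTDP1; camptothecin omitted.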
Starred values were filed as active, the others as inactive; [ ] = another dose, or the depositor's remark. This is a sample that favours compounds with a hit; in the whole collection about 19% have one here. Unless noted, calls follow the shape of the dose curve; as a rule, active = well fitted curve in the direction sought with a large enough effect; inconclusive = small, poorly fitted or top-dose-only effect, or another doubt; inactive = no such curve, though single readings can be large; an effect the other way counts as inactive or inconclusive.

Cn1cc(SCC(N)=O)c2ccccc21 was read as IL-1B inflam inh 0.3, MCF10A rereplic -6.7%, BCR signal inh inconclusive, SW480 rerep -6.5%, TDP1 cell CPT -16.9% and DT40 TDP1 no CPT -3.2%.
Screening CC(C)CN1CCc2nc(N3CCN(C)CC3)ncc2C1 returned TDP1 cell CPT -12.5% and DT40 TDP1 no CPT -23.8%.
CCc1ccccc1NC(=O)CSC1=C(C#N)C(c2ccc(O)c(OC)c2)C2=C(CCCC2=O)N1 (centres undefined) was read as IL-1B inflam inh -19.5, MCF10A rereplic 16.4µM*, BCR signal inh -6.6%, SW480 rerep inconclusive, TDP1 cell CPT 20.6µM* and DT40 TDP1 no CPT 23.1µM*.
CN(C)Cc1ccccc1-c1cc(Nc2ccccc2)ncn1 was read as TDP1 cell CPT 2.7% and DT40 TDP1 no CPT -9.3%.
For CC(C)c1nn2c(=O)cc(COC(=O)c3ccco3)nc2s1 the results were TDP1 cell CPT -16.4% and DT40 TDP1 no CPT 19.7%.
Screening COCCNC(=S)N/N=C(\C)c1ccc(Cl)c(Cl)c1Cl returned IL-1B inflam inh 18.5, MCF10A rereplic -6.1%, BCR signal inh inconclusive, SW480 rerep -6.1%, TDP1 cell CPT 4.11µM* and DT40 TDP1 no CPT 4.61µM*.
O=C(CN1C(=O)NC2(CCc3ccccc32)C1=O)Nc1ccc(Br)cc1F (centres undefined) was read as IL-1B inflam inh 0.0, MCF10A rereplic 2.2%, BCR signal inh 0.1%, SW480 rerep 42.6%, TDP1 cell CPT inconclusive and DT40 TDP1 no CPT -24.7%.
Screening O=C(NCc1ccccc1Cl)c1ccc2sc([C@H]3C[C@H](O)[C@@H](CO)O3)nc2c1 returned IL-1B inflam inh -14.9, TDP1 cell CPT inconclusive and DT40 TDP1 no CPT inconclusive.
CCOc1ccc(-n2c(=O)c3ccccc3c3ccccc3c2=O)cc1 was read as MCF10A rereplic 16.8%, BCR signal inh inconclusive, SW480 rerep inconclusive, TDP1 cell CPT 2.9% and DT40 TDP1 no CPT 2.6%.
For Cc1ccc(S(=O)(=O)N2CCN(S(=O)(=O)c3ccccc3Br)CC2)cc1 the results were IL-1B inflam inh -9.4, MCF10A rereplic 11.4%, BCR signal inh 5.8%, SW480 rerep -3.5%, TDP1 cell CPT inconclusive and DT40 TDP1 no CPT -26.8%.
For COc1ccc(OC)c(CCNC(=O)CCCn2c(=O)c3cccn3c3ccccc32)c1 the results were TDP1 cell CPT 18.4µM* and DT40 TDP1 no CPT 20.6µM*.
`CC(OC(=O)Cc1n[nH]c(=O)c2ccccc12)C(=O)Nc1cc(Cl)cc(Cl)c1` (centres undefined) gave IL-1B inflam inh 33.3, MCF10A rereplic 5.1%, BCR signal inh inconclusive, SW480 rerep -73.8%, TDP1 cell CPT inconclusive and DT40 TDP1 no CPT 23.1µM*.
Cc1cc(C(=O)COC(=O)c2ccc(O)cc2O)c(C)n1-c1ccc(OC(F)F)cc1 was read as IL-1B inflam inh -3.1, MCF10A rereplic inconclusive, BCR signal inh inconclusive, SW480 rerep 0.5%, TDP1 cell CPT 20.6µM* and DT40 TDP1 no CPT 7.31µM*.
Screening O=C(Nc1ccc(Oc2ccccc2)cc1)c1ccc2sc([C@H]3C[C@H](O)[C@@H](CO)O3)nc2c1 returned IL-1B inflam inh 62.6, TDP1 cell CPT inconclusive and DT40 TDP1 no CPT 20.6µM*.
For O=c1[nH]c2ccc(NS(=O)(=O)c3ccc(F)cc3)cc2s1 the results were TDP1 cell CPT -0.3% and DT40 TDP1 no CPT inconclusive.
For Cn1c(=O)c2c(-c3ccccc3Cl)n(-c3cc(Cl)ccc3O)cc2n(C)c1=O the results were TDP1 cell CPT 20.6µM* and DT40 TDP1 no CPT inconclusive.
`CC(=O)c1c(C)cc(C)c(CSc2nnc(-c3ccco3)o2)c1C` gave IL-1B inflam inh -0.1, MCF10A rereplic 4.6%, BCR signal inh 1.5%, SW480 rerep -13.4%, TDP1 cell CPT 12.6µM* and DT40 TDP1 no CPT 22.4µM*.
Cc1cc(/C=C/c2c(C)cnc3ccccc23)ccc1N(C)C was read as TDP1 cell CPT 8.91µM* and DT40 TDP1 no CPT 8.91µM*.
Screening COc1ccc(N/C=C/C(=O)c2ccc(OC)c(OC)c2)cc1 returned IL-1B inflam inh -13.8, MCF10A rereplic 20.6µM*, BCR signal inh -14.8%, SW480 rerep 11.6%, TDP1 cell CPT -16.5% and DT40 TDP1 no CPT inconclusive.
For Cc1ccc(-c2cc(C(F)F)nc(S(C)(=O)=O)n2)cc1 the results were IL-1B inflam inh -102.2*, MCF10A rereplic 4.11µM*, BCR signal inh inconclusive, SW480 rerep inconclusive, TDP1 cell CPT 0.92µM* and DT40 TDP1 no CPT 1.3µM*.
For Cc1cnc2ccc(I)cc2c1/C=C/c1ccc(N(C)C)cc1 the results were TDP1 cell CPT inconclusive and DT40 TDP1 no CPT 4.47µM*.
COc1ccc(S(=O)(=O)Nc2ccc3c(c2)OCCO3)cc1OC was read as IL-1B inflam inh 14.3, MCF10A rereplic inconclusive, BCR signal inh -0.3%, SW480 rerep 7.4%, TDP1 cell CPT 12.3% and DT40 TDP1 no CPT -1.9%.
`COc1ccccc1CNC(=O)c1cc(Sc2cccc(Cl)c2)nc2ccccc12` gave BCR signal inh 0.0%, TDP1 cell CPT inconclusive and DT40 TDP1 no CPT inconclusive.
Screening CC(=O)NC(c1ccccc1)c1c(O)ccc2ccccc12 (centres undefined) returned IL-1B inflam inh 9.5, MCF10A rereplic 2.7%, BCR signal inh -0.1%, SW480 rerep 5.9%, TDP1 cell CPT inconclusive and DT40 TDP1 no CPT inconclusive.
COc1ccc(S(=O)(=O)NCc2cccnc2)cc1OC was read as IL-1B inflam inh 43.3, MCF10A rereplic -13.0%, BCR signal inh -2.6%, SW480 rerep -8.6%, TDP1 cell CPT 11.8% and DT40 TDP1 no CPT -1.7%.
CC(OC(=O)/C=C/c1ccccc1)C(=O)N1CCc2ccccc21 (centres undefined) was read as IL-1B inflam inh -8.4, MCF10A rereplic 3.5%, BCR signal inh -4.4%, SW480 rerep -55.1%, TDP1 cell CPT -3.6% and DT40 TDP1 no CPT -24.4%.

Screening data from PubChem.
